Results: PubChem BioAssay AID720709 (National Center for Advancing Translational Sciences (NCATS), 2013)
About 520 (0.14%) of roughly 360,000 compounds were called active. Inconclusive results (about 3%) are left out. The call rests on the fitted dose curve; in most records, active means well fitted inhibition curve with a large enough effect; inconclusive means small, poorly fitted or top-dose-only effect; inactive means no such curve, though single readings can be large or run the other way. What follows is part of a selection rich in actives, with near analogues and random picks from the rest. Where a call stands in place of a potency, no number is given.

These compounds were tested against Rap guanine nucleotide exchange factor 3 (Homo sapiens) (UniProt O95398) (assay: qHTS for Antagonist of cAMP-regulated guanine nucleotide exchange factor 3 (EPAC1): primary screen). Settings: EPAC1 GEF assay, Rap1b-BODIPY-GDP exchange fluorescence; series mostly up to 115 µM.
Chain of Rap guanine nucleotide exchange factor 3 (Homo sapiens) (O95398 whole entry, looked up): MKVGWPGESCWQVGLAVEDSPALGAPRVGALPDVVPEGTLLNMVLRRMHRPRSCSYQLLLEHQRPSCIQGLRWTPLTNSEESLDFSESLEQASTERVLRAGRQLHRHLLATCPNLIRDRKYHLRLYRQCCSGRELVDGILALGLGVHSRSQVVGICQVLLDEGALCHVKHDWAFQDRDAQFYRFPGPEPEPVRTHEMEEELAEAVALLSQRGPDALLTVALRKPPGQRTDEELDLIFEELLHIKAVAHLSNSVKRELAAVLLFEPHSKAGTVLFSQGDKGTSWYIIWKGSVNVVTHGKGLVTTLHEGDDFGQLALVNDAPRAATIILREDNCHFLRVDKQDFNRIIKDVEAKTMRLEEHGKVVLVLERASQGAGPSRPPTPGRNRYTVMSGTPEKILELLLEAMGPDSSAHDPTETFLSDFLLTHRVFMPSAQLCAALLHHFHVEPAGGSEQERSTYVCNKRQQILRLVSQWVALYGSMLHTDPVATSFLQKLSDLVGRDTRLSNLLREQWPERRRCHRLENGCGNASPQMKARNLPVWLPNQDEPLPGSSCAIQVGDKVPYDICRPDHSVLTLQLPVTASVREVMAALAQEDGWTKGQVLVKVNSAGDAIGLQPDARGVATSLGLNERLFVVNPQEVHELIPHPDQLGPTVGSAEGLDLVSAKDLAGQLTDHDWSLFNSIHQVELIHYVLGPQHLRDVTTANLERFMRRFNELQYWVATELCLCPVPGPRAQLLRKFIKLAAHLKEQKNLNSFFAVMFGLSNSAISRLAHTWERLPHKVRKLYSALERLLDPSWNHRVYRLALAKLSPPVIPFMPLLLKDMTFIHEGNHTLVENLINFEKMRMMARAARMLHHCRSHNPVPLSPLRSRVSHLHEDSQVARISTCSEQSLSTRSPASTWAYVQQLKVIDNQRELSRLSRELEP
Description: In multi-cellular eukaryotic organisms, the effects of cAMP are transduced by two ubiquitously-expressed intracellular cAMP receptors, the classic protein kinase A/cAMP-dependent protein kinase (PKA/cAPK) and the more recently discovered exchange protein directly activated by cAMP/cAMP-regulated guanine nucleotide exchange factor (EPAC/cAMP-GEF). Both PKA and EPAC are ubiquitously expressed in all tissues, and an increase in intracellular cAMP levels will lead to the activation of both PKA and EPAC. Therefore, careful dissections of the individual role and relative contribution of EPAC and PKA within the overall cAMP signaling in various model systems are critical for further elucidating the mechanism of cAMP signaling. To date no EPAC-specific antagonists and agonist, as well as isoform-specific agonists have been reported, and developing EPAC-specific pharmacological probes to determine the physiological functions that EPAC play in the overall cAMP-mediated signaling remains a major challenge within the research field. Furthermore, identified regulators of EPAC may lead to new mechanism-based therapeutic strategies specifically targeting the EPAC / cAMP-signaling components as EPAC has been implicated to play important roles in major human pathological conditions such as diabetes, heart disease, and cancer. This qHTS will be used to screen the Molecular Libraries Small Molecule Repository (MLSMR) as a concentration-titration series using the NCGC unique quantitative screening (qHTS) platform to find inhibitors for EPAC1. In addition, this assay will also be used as a counterscreen for the EPAC2 qHTS. This fluorescent based assay is developed and validated for EPAC1 that measures exchange using EPAC effector Rap1 complex with BODIPY-GDP, a GDP analog with a tethered fluorophores. Inhibitors are identified by monitoring the change in fluorescence signal as the exchanged free BODIPY-GDP has a reduced fluorescence compared to Rap1-bound BODIPY-GDP. Decrease in signal (inhibition) is the desired outcome for the EPAC1 antagonist while no activity in this assay is desired for the EPAC2 antagonist counterscreen. de Rooij, J., Zwartkruis, F. J., Verheijen, M. H., Cool, R. H., Nijman, S. M., Wittinghofer, A., and Bos, J.L. (1998) Nature 396, 474-477 [2] Kawasaki, H., Springett, G. M., Mochizuki, N., Toki, S., Nakaya, M., Matsuda, M., Housman, D. E., and Graybiel, A. M. (1998) Science 282, 2275-2279 NIH Chemical Genomics Center [NCGC] NIH Molecular Libraries Probe Centers Network [MLPCN] MLPCN Grant: NS066510 Assay Submitter (PI): Xiaodong Cheng, The University of Texas, Medical Branch
Briefly, three uL of reagents (100 nM EPAC1, 250 nM RAP1B-BODIPY-GDP, 50 uM GDP) were dispensed into a 1536-well Greiner black solid-bottom medium binding assay plate. Controls and test compounds (23 nL) were transferred to the plate via a Kalypsys pin tool equipped with a 1536-pin array. The plates were centrifuged at 1,000 rpm for 15 seconds followed by 5 minute incubation at room temperature. The assay plates were read at 5 minute intervals for 30 minutes in the ViewLux plate reader using 480nm excitation and 540nm emission filters. The results were normalized to the […] positive control ATA and DMSO.
Further: nearly all actives have a fitted effect of over 50% in size.
Potency means the concentration at half of the fitted maximal effect.

SMILES | Potency
COCCNC(=O)c1cc2c(Br)ccc(Br)c2nc1N | inactive
CCc1nnc(NS(=O)(=O)c2ccc(NC(=O)c3cccc(OC(F)(F)C(F)F)c3)cc2)s1 | inactive
O=C(NCc1ccccc1)C(c1ccc(F)cc1)N1CCN(C(=O)C2CCCO2)CC1 (configuration not stated) | inactive
CC(C)c1ccc2c(c1)c(SC(C)(C)C)c(CC(C)(C)C(=O)O)n2Cc1ccc(Cl)cc1 | 25.1 µM (active)
O=C(C[C@H]1CC[C@@H](NC(=O)c2ccncc2)[C@@H](CO)O1)NCC1CC1 | inactive
Oc1cccc2cc(-c3ccncc3)cnc12 | inactive
COc1ccc(C(=O)NCC[N+](C)(C)C)cc1 | inactive
Nc1[nH]c(C(=O)c2ccccc2)c(-c2ccncc2)c1C(=O)NCc1cccc2ccccc12 | inactive
N#Cc1c(-c2ccccc2)nc(SCc2cccc(C(F)(F)F)c2)[nH]c1=O | 70.8 µM (active)
C=CCC[C@@H](CCCCC)OC(=O)/C=C/[C@@H](O)[C@H](O)C[C@H](O)CC=C | inactive
CN1CCN(c2ccc3c(c2)OC[C@H](Cc2ccccc2)NS3(=O)=O)CC1 | inactive
CC1(C)OC(=O)C2=C(C[C@@H](C3CC3)O[C@H]2c2ccc(Cl)cc2)O1 | inactive
Nc1nc2c(Br)ccc(Br)c2cc1C(=O)NCCc1ccccc1 | inactive
COC(=O)[C@@]12C[C@@H](CC(=O)N3CCC(c4ccccc4)CC3)C(=O)N(Cc3ccccc3)C1=CCC(C)(C)C2 | inactive
COc1ccc(-c2cc3n(n2)CCc2nc4ccccc4n2-3)cc1 | inactive
CC(=O)N1Cc2cc(C(=O)NCc3cccc(F)c3)nc(-c3cccc(C4=CCCC4)c3)c2[C@H]1CCO | inactive
CCOC(=O)[C@]12CCCC=C1N(CCC1=CCCCC1)C(=O)[C@H](CC(=O)N1CCCCC1)C2 | inactive
Cc1cccc(C)c1NC(=O)C(c1ccc(C(F)(F)F)cc1)n1c(=O)c(-c2ccco2)nc2ccccc21 (configuration not stated) | inactive
Nc1nc2ncccn2c1-c1ccccc1 | inactive

SMILES | Potency
N#Cc1ccc(C(C(=O)NCc2ccccc2)n2c(=O)c(-c3ccco3)nc3ccccc32)cc1 (configuration not stated) | inactive
COC(=O)[C@@]12C[C@@H](CC(=O)N3CCCCC3)C(=O)N(Cc3ccc4c(c3)OCO4)C1=CCC(C)(C)C2 | inactive
CCNC(=O)c1cc2c(c(-c3cccc(-c4cncnc4)c3)n1)[C@H](CCO)N(C(C)=O)C2 | inactive
CC[C@@H]1CC2=C(C(=O)OC(C)(C)O2)[C@@H](CC)O1 | inactive
COc1ccc(NC(=O)C(c2ccncc2)n2c(=O)c(-c3cc4ccccc4[nH]3)nc3ccccc32)cc1 (configuration not stated) | inactive
CC(=O)OCC(C)n1c(=O)c2ccccc2n1C(C)=O (configuration not stated) | inactive
CCOC(=O)[C@]12CCCC=C1N(CCC1=CCCCC1)C(=O)[C@H](CC(=O)NCCCCc1ccccc1)C2 | inactive
O=C(C(=O)N1CCN(c2ccccc2)CC1)c1ccc2c(c1)OCO2 | inactive
CCCc1nc2ccccc2n1C(C)C(=O)NC(C)(C)C (configuration not stated) | inactive
CCOC(=O)[C@]12CCCC=C1N(Cc1ccc3c(c1)OCO3)C(=O)[C@H](CC(=O)NCc1cccs1)C2 | inactive
CCCCC[C@H](C)N1C[C@@H](COCc2ccccc2)Oc2cc(N3CC[C@@H](N(C)C)C3)ccc2S1(=O)=O | inactive
CC1=C(C(=O)N(C(C)C)C(C)C)CC(CC(=O)NCCCCc2ccccc2)C(=O)N1CCC1=CCCCC1 (configuration not stated) | inactive
Cc1cc(Br)cn2c(Cc3ccsc3)c(-c3ccc(C#N)cc3)nc12 | inactive
CCOC(=O)[C@]12CCCC=C1N(Cc1ccc3c(c1)OCO3)C(=O)[C@H](CC(=O)N1CCN(C(=O)c3ccco3)CC1)C2 | inactive
COc1cccc(CNC(=O)[C@@H]2CCCN2C(=O)[C@@H]2CCCN2C(=O)c2ccccc2)c1 | inactive
COC(=O)c1ccc2nc(-c3ccc(C)cc3)c(Cc3ccc(OC)cc3C)n2c1 | inactive
COC(=O)C1=CN(c2c(C)cc(C)cc2C)C(N)=C(C#N)C1c1cccc(F)c1 (configuration not stated) | inactive
CCC(C(=O)NCc1ccccc1)n1c(Cc2cc(F)cc(F)c2)nc2ccccc21 (configuration not stated) | inactive
